C diff growth – inhibitors of Clostridium difficile growth; Clostridium difficile clinical isolate growth, OD600, 24 h; hits give low values; growth activity, negative = inhibition, % at 16 µg/mL (by protocol); actives 0.25% (n = 86,000);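 active means mean growth activity at or below -80% and every replicate also at or below -80%; inconclusive means mean at or below -80% but some replicate above -80%; inactive means mean growth activity above -80%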
Pf Dd2 growth – inhibitors of Plasmodium falciparum Dd2 growth; P. falciparum Dd2 growth, SYBR Green, 72 h; hits give low values; activity change, % at 10 µM; actives 2.3% (n = 94,000); in the data active means activity change below about -80%; inconclusive means no clear call, values can overlap the other calls
T cruzi growth-1 – T. cruzi proliferation inhibition; T. cruzi beta-gal in NIH3T3, GalScreen luminescence, 90 h; inhibition, % at 8.34 µM; actives 5.9% (n = 77,000);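 active means mean inhibition above about 93%, with at least 55% of replicates each passing it, limit read from the data, passing the limit was not always enough; inconclusive means only one of those two conditions holds; inactive means neither condition holds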
T cruzi growth-2 – Trypanosoma cruzi proliferation inhibition; shares compounds with T cruzi growth-1; actives 72% (n = 5,600); AID 651739; inhibition, % at 8.35 µM; T. cruzi beta-gal in NIH3T3, GalScreen luminescence, 90 h;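 active means mean replicate inhibition above about 95% and at least 55% of replicates individually reaching it, limit read from the data; inconclusive means only one of the two criteria is met; inactive means neither criterion is met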
T cruzi growth-3 – inhibitors of T. cruzi proliferation | shares compounds with T cruzi growth-1 | T. cruzi beta-gal in NIH3T3, GalScreen luminescence, 90 h | inhibition, % at 2.09 µM | actives 21% (n = 5,600);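 active means mean inhibition above about 95%, with at least 55% of replicates also reaching it, limit read from the data; inconclusive means meets just one of the two conditions; inactive means meets neither condition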
3T3 cytotox – NIH/3T3 (mouse) viability loss | shares compounds with T cruzi growth-1 | NIH/3T3 viability, CellTiter-Glo ATP luminescence, 90 h | cytotoxicity (signal decrease), % at 8.35 µM | actives 14% (n = 5,600);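 active means mean signal decrease across replicates above about 35% based on untreated-well scatter, with enough replicates individually passing, limit read from the data; inconclusive means no rule stated though some were filed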
3T3 cytotox 2 – NIH/3T3 (mouse) viability loss; NIH/3T3 viability, CellTiter-Glo ATP luminescence, 90 h; shares compounds with T cruzi growth-1; actives 56% (n = 5,600); AID 651744; inhibition, % at 24.9 µM;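 active means mean loss of cell viability signal at or above a set limit, and enough replicates individually reaching it; inconclusive means meets only the mean limit or only the replicate share; inactive means meets neither condition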
Of the large screens only hits and unclear results are named; the others gave an inactive call (follow-up assays come after a bar, where shown). Only some compounds are listed: those with a hit (about 6.7% of all), similar ones and a draw of the others.

COc1ccc(S(=O)(=O)N(C)C[C@@H]2Oc3cc(-c4ccccc4OC)ccc3S(=O)(=O)N([C@H](C)CO)C[C@H]2C)cc1	Pf Dd2 growth -87, T cruzi growth-1 127 | T cruzi growth-2 102 | T cruzi growth-3 inactive | 3T3 cytotox inactive | 3T3 cytotox 2 58
CN1[C@@H]2c3ccc(-c4ccccc4)c(=O)n3C[C@@H]2[C@@H](CO)[C@@H]1C(=O)Nc1ccccc1	T cruzi growth-1 100.5 | T cruzi growth-2 inactive | T cruzi growth-3 inactive | 3T3 cytotox inactive | 3T3 cytotox 2 inactive
N#C[C@H]1[C@@H](c2ccc(-c3ccccc3)cc2)[C@H](CO)N1C(=O)Cc1ccccc1	T cruzi growth-1 104.4 | T cruzi growth-2 110.3 | T cruzi growth-3 inactive | 3T3 cytotox inactive | 3T3 cytotox 2 31.5
C[C@@H]1CN([C@H](C)CO)S(=O)(=O)c2ccc(C#CC3CC3)cc2O[C@@H]1CN(C)S(C)(=O)=O	none (no result: T cruzi growth-1)
OC[C@H]1[C@H](c2ccc(Br)cc2)[C@@H]2CN(Cc3cncnc3)CCCCN12	T cruzi growth-1 109.7 | T cruzi growth-2 96.9 | T cruzi growth-3 inactive | 3T3 cytotox inactive | 3T3 cytotox 2 inactive
C[C@H]1CN([C@@H](C)CO)S(=O)(=O)c2ccc(C#CC(C)(C)O)cc2O[C@H]1CN(C)C(=O)C1CC1	none (no result: C diff growth)
C[C@@H]1CCCCO[C@@H](CN(C)CC2CCCCC2)[C@@H](C)CN([C@H](C)CO)C(=O)c2cc(NC(=O)Nc3ccc(F)cc3)ccc2O1	T cruzi growth-1 117 | T cruzi growth-2 100 | T cruzi growth-3 109 | 3T3 cytotox inactive | 3T3 cytotox 2 103
CO[C@H]1CC[C@@H]2CCOc3c(C#N)cccc3C(=O)N(C)C[C@H](OC)[C@@H](C)C(=O)N(C)C[C@@H]1O2	none (no result: Pf Dd2 growth)
C[C@@H]1CCCCO[C@@H](CN(C)Cc2ccc(Cl)c(Cl)c2)[C@@H](C)CN([C@@H](C)CO)C(=O)c2cc(NS(=O)(=O)c3cccs3)ccc2O1	T cruzi growth-1 inconclusive | T cruzi growth-2 97 | T cruzi growth-3 inactive | 3T3 cytotox inactive | 3T3 cytotox 2 51
O=C(NC1CCC1)[C@H]1[C@H](CO)[C@H]2Cn3c(ccc(C4=CCCC4)c3=O)[C@H]2N1C(=O)C1CCCC1	none
O=C(c1cccc(F)c1)N1CC[C@@H]2[C@H]1c1cc(C#Cc3cccc(F)c3)ccc1N[C@@H]2CO	T cruzi growth-1 103 | T cruzi growth-2 104 | T cruzi growth-3 inactive | 3T3 cytotox inactive | 3T3 cytotox 2 106
CCCN1C[C@@H](C)[C@H](OC)CN(C)C(=O)c2ccc(NC(=O)c3cccc(F)c3)cc2OC[C@H]1C	Pf Dd2 growth -87, T cruzi growth-1 102 (no result: C diff growth) | T cruzi growth-2 104 | T cruzi growth-3 inactive | 3T3 cytotox inactive | 3T3 cytotox 2 37
C[C@H](CO)N1C[C@H](C)[C@@H](CN(C)C(=O)CCCN(C)C)OCCCC[C@H](C)Oc2ccc(NC(=O)CCCN(C)C)cc2C1=O	none
CCCNC(=O)N1C[C@H](C)[C@@H](OC)CN(C)C(=O)c2cc(NC(=O)CC)ccc2OC[C@@H]1C	T cruzi growth-1 inconclusive (no result: C diff growth) | T cruzi growth-2 inactive | T cruzi growth-3 inactive | 3T3 cytotox inactive | 3T3 cytotox 2 inactive
CO[C@@H]1CC[C@@H]2CCOc3ccc(C#N)cc3C(=O)N(C)C[C@@H](C)C(=O)N(C)C[C@H]1O2	none (no result: Pf Dd2 growth)
COc1ccc(NC(=O)N2CCCCN3[C@@H](CO)[C@@H](c4ccc(-c5ccccc5C)cc4)[C@@H]3C2)cc1	T cruzi growth-1 108 | T cruzi growth-2 inactive | T cruzi growth-3 inactive | 3T3 cytotox 111 | 3T3 cytotox 2 102
O=C(C[C@@H]1CC[C@H]2[C@@H](COC[C@@H](O)CN2S(=O)(=O)c2ccccc2)O1)Nc1ccccc1	none
C[C@H]1CCCCO[C@H](CN(C)S(=O)(=O)c2ccc(Cl)cc2)[C@@H](C)CN([C@@H](C)CO)C(=O)c2cc(NS(=O)(=O)c3ccc(Cl)cc3)ccc2O1	none
CCCNC(=O)N1C[C@H]2[C@@H](c3ccccc31)[C@@H](CO)N2C(=O)c1ccncc1	none
COc1ccc(NC(=O)Nc2ccc3c(c2)C(=O)N([C@H](C)CO)C[C@H](C)[C@@H](CN(C)S(=O)(=O)c2ccc(OC)cc2)OCCCC[C@@H](C)O3)cc1	none
O=C(C1CCCC1)N1CCCCN2[C@H](CO)[C@H](c3ccc(-c4cccc(F)c4)cc3)[C@@H]2C1	T cruzi growth-1 112 | T cruzi growth-2 113 | T cruzi growth-3 inactive | 3T3 cytotox inactive | 3T3 cytotox 2 66
C[C@@H]1CN([C@H](C)CO)C(=O)c2cc(NC(=O)Nc3ccc(C(F)(F)F)cc3)ccc2O[C@@H](C)CCCCO[C@H]1CN(C)C(=O)Nc1ccc(C(F)(F)F)cc1	none
COc1ccc(NC(=O)Nc2ccc3c(c2)C(=O)N([C@@H](C)CO)C[C@@H](C)[C@@H](CN(C)S(=O)(=O)c2ccc(Cl)cc2)OCCCC[C@@H](C)O3)cc1	T cruzi growth-1 121.0 | T cruzi growth-2 104.9 | T cruzi growth-3 inactive | 3T3 cytotox inactive | 3T3 cytotox 2 inactive
O=C(C[C@H]1C=C[C@H](NC(=O)C2CCOCC2)[C@H](CO)O1)Nc1ccccc1	none (no result: T cruzi growth-1)
C[C@@H]1CN([C@@H](C)CO)S(=O)(=O)c2ccc(-c3ccc(F)cc3)cc2O[C@H]1CN(C)C(=O)C1CCC1	none (no result: C diff growth)
C[C@@H]1CN([C@@H](C)CO)S(=O)(=O)c2ccc(C#Cc3ccccn3)cc2O[C@H]1CN(C)C	none (no result: T cruzi growth-1)
C[C@@H]1CN([C@H](C)CO)C(=O)c2cc(NC(=O)c3ccccc3)ccc2O[C@@H](C)CCCCO[C@H]1CN(C)Cc1ccc2c(c1)OCO2	none (no result: T cruzi growth-1)
CCCNC(=O)C[C@@H]1C[C@@H]2c3cc(NC(=O)CC4CC4)ccc3O[C@@H]2[C@@H](CO)O1	none
COc1ccc(NC(=O)Nc2ccc3c(c2)C(=O)N([C@H](C)CO)C[C@@H](C)[C@H](CN(C)S(=O)(=O)c2ccc(Cl)cc2)OCCCC[C@H](C)O3)cc1	T cruzi growth-1 104.4 | T cruzi growth-2 109.8 | T cruzi growth-3 102.4 | 3T3 cytotox inactive | 3T3 cytotox 2 inactive
Cc1ccccc1-c1ccc([C@H]2[C@@H](CO)N3CCCCN(Cc4cccnc4)C[C@H]23)cc1	T cruzi growth-1 109.1 | T cruzi growth-2 105.7 | T cruzi growth-3 inactive | 3T3 cytotox 45.6 | 3T3 cytotox 2 106.1
COc1ccc(NC(=O)N2CCCCN3[C@H](CO)[C@H](c4ccc(-c5ccccc5C)cc4)[C@@H]3C2)cc1	none
COc1ccc(CN(C)C[C@H]2Oc3ccc(NC(=O)Nc4cccc5ccccc45)cc3C(=O)N([C@H](C)CO)C[C@@H]2C)cc1	none
COc1ccc2c3c(n(C)c2c1)[C@@H](CO)N(Cc1ccncc1)CC31CCN(C(=O)NC(C)C)CC1	none (no result: T cruzi growth-1)
C[C@@H]1CCCCO[C@H](CN(C)S(=O)(=O)c2cccs2)[C@H](C)CN([C@H](C)CO)C(=O)c2cc(NC(=O)NC3CCCCC3)ccc2O1	none
CCCN(C)C[C@@H]1OCCCC[C@H](C)Oc2ccc(NC(=O)c3ccccc3)cc2C(=O)N([C@H](C)CO)C[C@@H]1C	none (no result: Pf Dd2 growth)

Screens: PubChem BioAssay, Broad Institute
